Potency data for 18 molecules are collected here from PubChem BioAssay (NCATS).

Inconclusive results are not listed. Active and inactive are the calls of the source. Calls follow the shape of the dose curve; as a rule, active = well fitted inhibition curve with a large enough effect; inconclusive = small, poorly fitted or top-dose-only effect; inactive = flat fitted curve, though single readings scatter.

Common to all, as to assay: qHTS profiling for inhibitors of Plasmodium falciparum proliferation (AID 504749); also: nearly all actives have a fitted effect of over 60% in size
Conditions in all cases: P. falciparum in erythrocytes, SYBR Green DNA, 72 h; series mostly up to 28.7 µM
In general terms: Quantitative high-throughput screening tests each substance at several concentrations.

The test system of one assay is CP211. The gist of the method: (§1)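 In a 72 h erythrocytic culture (37 C, humidified, 5% CO2) at 2.5% hematocrit and 0.3% starting parasitemia, compounds were tested; SYBR Green I in detergent lysis buffer stained parasite DNA overnight.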
In the next assay the test system is CP217. The gist of the method: as §1
The test system of the next assay is CP237. Put shortly:
as §1

The subject of another assay is CP238. The gist of the method:
as §1

In another assay the test system is CP247. Put shortly: as §1
Another assay relates to CP250. The gist of the method: as §1
Another assay has as its system CP252. Put shortly:
as §1

The next assay has as its system CP256. Put shortly:
as §1

The next assay relates to CP260. Put shortly: as §1
The test system of the next assay is CP262. Put shortly:
as §1

A further assay deals with CP265. Put shortly:
as §1

The next assay has as its system CP268. Put shortly: as §1
The next assay deals with CP269. Put shortly:
as §1

In the next assay the test system is CP286. The gist of the method: as §1
The next assay relates to CP291. Put shortly:
as §1

In another assay the test system is CP297. Put shortly: as §1
A further assay has as its system CP305. The gist of the method: as §1
For a further assay, the system named is CP315. Put shortly:
as §1

In another assay the test system is CP266. The gist of the method:
as §1

Another assay relates to CP215. The gist of the method: as §1
Potency is read from the fitted curve at half-maximal effect.

In the case of `Cc1ncc([N+](=O)[O-])n1CCO`, the Potency entry with CP211, in the assay with CP217, in the assay on CP237, in the assay with CP238, with CP247 and in the assay with CP250 was “inactive” throughout. Also, the Potency entry in the assay on CP252, with CP256, in the assay on CP260, in the assay on CP262, in the assay on CP265 and in the assay with CP268 was “inactive” each time. In addition, the Potency entry in the assay on CP269, in the assay on CP286, in the assay with CP291, with CP297, with CP305 and in the assay on CP315 was “inactive” each time.
As to `CC(C)(C)C(=O)OCOP(=O)(COCCn1cnc2c(N)ncnc21)OCOC(=O)C(C)(C)C`, the Potency entry in the assay on CP211, in the assay on CP247, in the assay on CP262, with CP266, in the assay with CP268 and with CP291 was “inactive” throughout. Also, the Potency entry with CP305 and in the assay on CP315 was “inactive” each time.
On to `COc1cccc(N(C)C(=S)Oc2ccc3c(c2)CCCC3)n1`, for which the Potency result in the assay on CP211, in the assay on CP217, with CP237, in the assay on CP238, in the assay with CP247 and in the assay on CP250 was “inactive” each time. The Potency result in the assay with CP252, with CP256, with CP262, in the assay with CP265, in the assay with CP266 and in the assay with CP269 was “inactive” throughout. The Potency result in the assay with CP305 and with CP315 was “inactive” each time.
`CNCC[C@H](Oc1cccc2ccccc12)c1cccs1`: the Potency result in the assay on CP211, in the assay with CP266, in the assay on CP291, in the assay with CP305 and in the assay with CP315 was “inactive” in each case. Besides, the Potency with CP237 was 10 µM (active); in the assay with CP260 it was 8.91 µM (active); with CP286, 12.6 µM (active).
As to `O=C(O)c1cn(C2CC2)c2cc(N3CCNCC3)c(F)cc2c1=O`, the Potency result in the assay with CP217 and in the assay with CP247 was “inactive” in each case.
In the case of `C1CCC(C(CC2CCCCN2)C2CCCCC2)CC1` (stereo unspecified), the Potency in the assay on CP217 was 10 µM (active); with CP237, 7.94 µM (active); with CP247, 11.2 µM (active); with CP250 it was 12.6 µM (active); in the assay on CP252 it was 11.2 µM (active); in the assay on CP256, 10 µM (active). Also, the Potency in the assay on CP260 was 8.91 µM (active); in the assay with CP266, 15.1 µM (active); in the assay on CP268 it was 12 µM (active); with CP269 it was 13.5 µM (active); in the assay with CP286, 3.98 µM (active); in the assay with CP291 it was 12 µM (active). Moreover, the Potency in the assay with CP297 was 13.5 µM (active). Also, in the assay on CP262, the Potency result was “inactive”.
For `NC(=O)N1c2ccccc2CC(=O)c2ccccc21`, the Potency result with CP211, in the assay with CP217, in the assay with CP237, in the assay with CP238, with CP247 and in the assay on CP250 was “inactive” each time. For the same molecule, the Potency entry in the assay on CP252, in the assay with CP256, in the assay with CP260, in the assay on CP265, in the assay with CP266 and in the assay on CP268 was “inactive” in each case. The Potency result in the assay on CP269, with CP286, with CP297, in the assay on CP305 and in the assay on CP315 was “inactive” each time.
Turning to `O=c1oc2c(O)c(O)cc3c(=O)oc4c(O)c(O)cc1c4c23`, the Potency in the assay with CP237 was 2 µM (active); in the assay on CP260, 1.41 µM (active); with CP269, 0.757 µM (active); with CP286, 1 µM (active); in the assay on CP297, 1.51 µM (active). Besides, the Potency result in the assay on CP265 was “inactive”.
Take `CCn1cc(C(=O)O)c(=O)c2cc(F)c(N3CCN(C)CC3)cc21`: the Potency result with CP238, with CP262, in the assay with CP266, in the assay with CP268, in the assay on CP269 and in the assay on CP297 was “inactive” each time. Further, the Potency result in the assay with CP315 is “inactive”. Besides, in the assay with CP286, the Potency is 7.08 µM (active).
`CCOC(=O)c1ccc(C#Cc2ccc3c(c2)C(C)(C)CCS3)nc1`: the Potency entry in the assay on CP215, with CP217, with CP237, in the assay on CP238, in the assay on CP252 and in the assay with CP262 was “inactive” in each case. The Potency entry in the assay on CP266, in the assay on CP269, in the assay on CP297 and in the assay on CP315 was “inactive” each time.
Regarding `Cc1oc(=O)oc1CN1CCN(c2cc3c(cc2F)c(=O)c(C(=O)O)c2n3C(C)S2)CC1` (stereo unspecified), the Potency is 11.2 µM (active) in the assay with CP217; 10 µM (active) in the assay on CP237; 6.31 µM (active) in the assay on CP238; 8.91 µM (active) with CP247; 8.91 µM (active) in the assay on CP250; 7.94 µM (active) in the assay with CP252. Besides, the Potency in the assay on CP256 is 8.91 µM (active); in the assay on CP260, 6.31 µM (active); in the assay with CP265 it was 11.2 µM (active); in the assay on CP286, 7.94 µM (active). Further, the Potency entry with CP266 and in the assay with CP315 was “inactive” in each case.
On to `CN(Cc1cc(Br)cc(Br)c1N)C1CCCCC1`, for which the Potency entry in the assay with CP211, in the assay with CP215, with CP217, in the assay on CP247, in the assay with CP250 and in the assay on CP252 was “inactive” throughout. For the same molecule, the Potency result in the assay with CP256, with CP262, with CP265, in the assay with CP266, in the assay with CP268 and with CP269 was “inactive” throughout. For the same molecule, the Potency entry in the assay on CP291, in the assay with CP297, in the assay with CP305 and in the assay on CP315 was “inactive” throughout.
As for `CNS(=O)(=O)Cc1ccc2[nH]cc(CCN(C)C)c2c1`, the Potency result in the assay with CP211, in the assay on CP217, in the assay on CP237, in the assay with CP238, in the assay with CP247 and in the assay on CP250 was “inactive” each time. Moreover, the Potency entry with CP252, with CP256, in the assay on CP260, in the assay on CP262, in the assay on CP265 and with CP266 was “inactive” in each case. Also, the Potency result in the assay on CP268, with CP269, with CP286, with CP291, in the assay on CP297 and with CP305 was “inactive” throughout. Also, the Potency result in the assay on CP315 was “inactive”.
Consider `Cn1nnc2c(C(N)=O)ncn2c1=O`, for which the Potency result in the assay on CP211, in the assay with CP217, in the assay with CP237, in the assay on CP238, with CP247 and in the assay with CP250 was “inactive” in each case. The Potency entry in the assay with CP252, with CP256, in the assay on CP260, with CP262, with CP265 and in the assay on CP266 was “inactive” throughout. The Potency result with CP268, with CP269, in the assay on CP286, in the assay on CP291, with CP297 and with CP305 was “inactive” throughout. The Potency result in the assay on CP315 was “inactive”.
For `CNC(=O)c1cc(Oc2ccc(NC(=O)Nc3ccc(Cl)c(C(F)(F)F)c3)cc2)ccn1`, the Potency with CP211 is 12 µM (active); in the assay with CP215, 15.1 µM (active); in the assay with CP237 it was 11.2 µM (active); with CP238, 10 µM (active); in the assay on CP247 it was 10 µM (active); in the assay on CP250 it was 10 µM (active). The Potency with CP297 was 9.53 µM (active).
For `CC[C@H](C)C(=O)O[C@H]1C[C@@H](C)C=C2C=C[C@H](C)[C@H](CC[C@@H]3C[C@@H](O)CC(=O)O3)[C@H]21`, the Potency result in the assay with CP211, in the assay with CP217, in the assay with CP237, in the assay with CP238, in the assay with CP247 and with CP250 was “inactive” in each case. In addition, the Potency entry with CP252, in the assay on CP256, in the assay with CP260, in the assay with CP262, with CP265 and with CP266 was “inactive” throughout. The Potency result in the assay on CP268, in the assay on CP269, in the assay on CP286, with CP291, in the assay on CP297 and in the assay with CP305 was “inactive” each time. In addition, the Potency entry in the assay with CP315 was “inactive”.
As to `CCn1cc(C(=O)O)c(=O)c2cc(F)c(N3CCNCC3)cc21`, the Potency result with CP215, in the assay with CP217, with CP238, with CP247, in the assay on CP250 and in the assay with CP262 was “inactive” each time. Also, the Potency entry in the assay on CP265 and with CP315 was “inactive” throughout.
For `CCCCOc1ccc(CC(=O)NO)cc1`, the Potency was 2.56 µM (active) in the assay on CP211; 4.47 µM (active) in the assay with CP237; 4.47 µM (active) in the assay with CP247; 2.24 µM (active) in the assay with CP250; 3.98 µM (active) with CP252; 1.41 µM (active) in the assay with CP256. Also, the Potency in the assay on CP260 is 2.82 µM (active); in the assay with CP262, 2.56 µM (active); in the assay on CP286, 3.98 µM (active); in the assay with CP291 it was 3.22 µM (active); in the assay on CP305, 4.55 µM (active).
